Source: the supplement of paper PMC10849652
Targets with a hit are over-represented here; the source holds about 7,900 in all. About 0.6% of all pairs of compound and target were hits.

What was measured:
Experiment in all cases: log2 fold change, soluble protein after heating vs DMSO (PISA); higher = thermal stabilisation; K562 cells, 10 uM, 30 min; active = over 0.2 and 3.5 SD of the protein, either way, in both replicates (recomputed)
[1] = compound: Cc1ccc(NC(=O)c2ccc(CN3CC[C@H](N(C)C)C3)c(C(F)(F)F)c2)cc1Nc1nccc(-c2cncnc2)n1 [bafetinib]
Procedure, shortened: (§1)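 Soluble protein was defined as the supernatant after 21,000xg for 90 min. It came from K562 cells at 2×10^6 cells/mL given 10 μM compound for 30 min, heated in aliquots for 3 min across 48°C-58°C, pooled, and extracted in PBS with 0.5% NP-40 at 4°C, and was quantified by TMTpro 16plex LC-MS/MS with equalised channel sums. Thermal stability against control samples, from duplicates, is reported as log2 fold change.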

[2] = compound: Cc1cccc(CC(=O)N2CCc3c2ccc(-c2cn(C)c4ncnc(N)c24)c3F)n1
Procedure, shortened: as §1

[3] = compound: Cc1cn(-c2cc(NC(=O)c3ccc(C)c(Nc4nccc(-c5cccnc5)n4)c3)cc(C(F)(F)F)c2)cn1 [nilotinib]
Procedure, shortened: as §1

[4] = compound: Cc1nc(Nc2n[nH]c3c2CN(C(=O)N[C@H](CN(C)C)c2ccccc2)C3(C)C)c2sccc2n1
Procedure, shortened: as §1

[5] = compound: Cc1nc(Nc2ncc(C(=O)Nc3c(C)cccc3Cl)s2)cc(N2CCN(CCO)CC2)n1 [dasatinib]
Procedure, shortened: as §1

[6] = compound: Cc1ncc(-c2ccnc(Nc3ccc(S(C)(=O)=O)cc3)n2)n1C(C)C
Procedure, shortened: as §1

[7] = compound: Cn1cc(-c2ccc3c(c2)CCN3C(=O)Cc2cccc(C(F)(F)F)c2)c2c(N)ncnc21
Procedure, shortened: as §1

[8] = compound: Cn1cc(-c2ccc3nnc(C(F)(F)c4ccc5ncccc5c4)n3n2)cn1
Procedure, shortened: as §1

[9] = compound: Cn1cncc1[C@@](N)(c1ccc(Cl)cc1)c1ccc2c(c1)c(-c1cccc(Cl)c1)cc(=O)n2C [tipifarnib]
Procedure, shortened: as §1

[10] = compound: FC(F)(F)c1ccc(/C=C/c2nc(COc3ccc(CCCCn4ccnn4)cc3)co2)cc1 [mubritinib]
Procedure, shortened: as §1

[11] = compound: NC(=O)Nc1cc(-c2cccc(F)c2)sc1C(=O)N[C@H]1CCCNC1
Procedure, shortened: as §1

[12] = compound: NC(=O)c1cnc(N[C@@H]2CCCC[C@@H]2N)nc1Nc1cccc(-n2nccn2)c1
Procedure, shortened: as §1

[13] = compound: NC1(c2ccc(-c3nc4ccn5c(=O)[nH]nc5c4cc3-c3ccccc3)cc2)CCC1
Procedure, shortened: as §1

[14] = compound: NCC(=O)Nc1ccc(-n2nc(C(F)(F)F)cc2-c2ccc3c(ccc4ccccc43)c2)cc1
Procedure, shortened: as §1

[15] = compound: Nc1ccccc1NC(=O)c1ccc(CNC(=O)OCc2cccnc2)cc1 [entinostat]
Procedure, shortened: as §1

[16] = compound: O=C(CCCCCCC(=O)Nc1ccccc1)NO [vorinostat]
Procedure, shortened: as §1

[17] = compound: O=C(CCCCCCNC(=O)c1cnc(N(c2ccccc2)c2ccccc2Cl)nc1)NO [citarinostat]
Procedure, shortened: as §1

[18] = compound: O=C(O)c1ccc2c(c1)nc(Nc1cccc(Cl)c1)c1ccncc12 [silmitasertib]
Procedure, shortened: as §1

[19] = compound: O=C1NC(=O)C(c2cnc3ccccn23)=C1c1cn2c3c(cc(F)cc13)CN(C(=O)N1CCCCC1)CC2
Procedure, shortened: as §1

[20] = compound: c1cc(OCCN2CCCCC2)cc(-c2n[nH]c3ccc(-c4nnc[nH]4)cc23)c1
Procedure, shortened: as §1

Measured: log2 fold change

MTOR (UniProt P42345)
active: [13] -0.315
inactive: [1] -0.018 | [2] 0.014 | [3] -0.158 | [4] 0.068 | [5] -0.166 | [6] -0.069 | [7] 0.004 | [8] 0.037 | [9] -0.12 | [10] 0.068 | [11] -0.016 | [12] -0.102 | [14] -0.111 | [15] 0.042 | [16] 0.049 | [17] 0.035 | [18] 0.102 | [19] -0.065 | [20] -0.004

PACS1 (UniProt Q6VY07)
UniProt Q6VY07, sequence (Q6VY07 whole entry, looked up): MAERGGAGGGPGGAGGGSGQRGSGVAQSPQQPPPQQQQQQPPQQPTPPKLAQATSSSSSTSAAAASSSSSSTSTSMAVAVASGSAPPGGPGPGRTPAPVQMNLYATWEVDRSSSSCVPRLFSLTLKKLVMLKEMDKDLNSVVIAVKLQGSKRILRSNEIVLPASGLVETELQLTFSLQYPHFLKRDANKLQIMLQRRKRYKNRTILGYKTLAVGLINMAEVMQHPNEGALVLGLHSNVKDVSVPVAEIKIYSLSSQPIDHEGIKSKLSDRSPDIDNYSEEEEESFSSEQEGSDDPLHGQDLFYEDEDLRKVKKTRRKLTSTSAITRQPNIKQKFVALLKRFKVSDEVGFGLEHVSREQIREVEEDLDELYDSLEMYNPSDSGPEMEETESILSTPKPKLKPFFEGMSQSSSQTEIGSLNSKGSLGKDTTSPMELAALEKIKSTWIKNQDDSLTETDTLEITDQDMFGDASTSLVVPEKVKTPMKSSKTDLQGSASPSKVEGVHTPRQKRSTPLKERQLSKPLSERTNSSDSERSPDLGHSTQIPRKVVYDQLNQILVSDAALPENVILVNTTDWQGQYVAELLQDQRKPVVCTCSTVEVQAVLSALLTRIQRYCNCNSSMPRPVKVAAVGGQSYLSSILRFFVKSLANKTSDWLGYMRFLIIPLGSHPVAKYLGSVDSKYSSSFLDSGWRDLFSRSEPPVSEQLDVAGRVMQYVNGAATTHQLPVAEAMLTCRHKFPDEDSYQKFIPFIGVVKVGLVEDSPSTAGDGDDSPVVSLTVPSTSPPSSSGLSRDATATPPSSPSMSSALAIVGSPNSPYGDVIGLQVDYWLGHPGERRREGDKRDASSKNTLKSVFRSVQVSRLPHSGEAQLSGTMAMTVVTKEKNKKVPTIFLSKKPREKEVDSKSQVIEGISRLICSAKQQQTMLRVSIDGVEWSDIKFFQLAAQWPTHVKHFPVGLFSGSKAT
inactive: [1] 0.008 | [2] 0.02 | [3] 0.051 | [4] 0.038 | [5] 0.018 | [6] -0.018 | [7] -0.006 | [8] -0.098 | [9] -0.002 | [10] -0.021 | [11] 0 | [12] 0.041 | [13] -0.081 | [14] -0.01 | [15] 0.004 | [16] 0.022 | [17] -0.012 | [18] -0.074 | [19] 0.062 | [20] -0.113

NCOA7 (UniProt Q8NI08)
inactive: [1] -0.017 | [2] 0.154 | [3] -0.044 | [4] -0.046 | [5] -0.144 | [6] -0.039 | [7] 0.085 | [8] 0.004 | [9] -0.125 | [10] 0.054 | [11] -0.061 | [12] -0.036 | [13] -0.068 | [14] -0.033 | [15] -0.067 | [16] 0.026 | [17] -0.001 | [18] 0.022 | [19] -0.093 | [20] -0.005

NR2C2 isoform 2 (UniProt P49116)
UniProt P49116, sequence (P49116 whole entry, looked up): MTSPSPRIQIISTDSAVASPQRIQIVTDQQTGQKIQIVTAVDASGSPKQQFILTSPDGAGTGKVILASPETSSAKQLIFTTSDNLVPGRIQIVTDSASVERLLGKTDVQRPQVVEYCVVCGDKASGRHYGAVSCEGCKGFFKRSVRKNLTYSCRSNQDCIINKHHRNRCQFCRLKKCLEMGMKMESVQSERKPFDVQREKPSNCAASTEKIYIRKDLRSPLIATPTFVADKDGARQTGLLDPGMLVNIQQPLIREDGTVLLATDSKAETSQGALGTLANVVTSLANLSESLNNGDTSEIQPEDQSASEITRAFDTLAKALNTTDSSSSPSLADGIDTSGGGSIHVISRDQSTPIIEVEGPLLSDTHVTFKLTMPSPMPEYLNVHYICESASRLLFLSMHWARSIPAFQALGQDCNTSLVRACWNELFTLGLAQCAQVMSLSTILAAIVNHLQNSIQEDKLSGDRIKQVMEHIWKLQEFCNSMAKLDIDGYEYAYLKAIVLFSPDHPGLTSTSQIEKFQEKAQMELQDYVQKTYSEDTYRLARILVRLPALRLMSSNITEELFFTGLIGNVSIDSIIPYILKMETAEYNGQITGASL
inactive: [1] -0.093 | [2] 0.027 | [3] -0.033 | [4] -0.091 | [5] -0.026 | [6] 0.021 | [7] -0.003 | [8] -0.038 | [9] -0.184 | [10] 0.026 | [11] -0.056 | [12] -0.036 | [13] -0.211 | [14] -0.104 | [15] -0.02 | [16] -0.116 | [17] -0.022 | [18] 0.074 | [19] 0.03 | [20] -0.04

NSMCE4A (UniProt Q9NXX6)
active: [10] 0.552
inactive: [1] -0.145 | [2] -0.144 | [3] 0.189 | [4] -0.254 | [5] -0.051 | [6] 0.03 | [7] 0.025 | [8] -0.131 | [9] 0.026 | [11] 0.181 | [12] 0.059 | [13] 0 | [14] -0.023 | [15] -0.087 | [16] -0.155 | [17] -0.018 | [18] 0.149 | [19] -0.038 | [20] -0.067

MRPS12 (UniProt O15235)
inactive: [1] 0.269 | [2] 0.146 | [3] -0.161 | [4] 0.073 | [5] 0.062 | [6] -0.024 | [7] -0.045 | [8] 0.111 | [9] -0.082 | [10] 0.143 | [11] 0.207 | [12] -0.053 | [13] -0.005 | [14] 0.221 | [15] -0.017 | [16] 0.038 | [17] 0.01 | [18] -0.007 | [19] 0.101 | [20] -0.056

MRPS27 isoform 2 (UniProt Q92552)
inactive: [1] 0.181 | [2] 0.099 | [3] -0.083 | [4] 0.021 | [5] -0.104 | [6] -0.049 | [7] 0.022 | [8] 0.033 | [9] -0.112 | [10] 0.119 | [11] 0.067 | [12] -0.015 | [13] -0.105 | [14] -0.007 | [15] 0.011 | [16] 0.104 | [17] 0.08 | [18] -0.04 | [19] 0.049 | [20] -0.012

NOLC1 isoform 2 (UniProt Q14978)
active: [6] -0.376
inactive: [1] 0.105 | [2] -0.031 | [3] 0.1 | [4] -0.1 | [5] 0.145 | [7] -0.013 | [8] 0.02 | [9] 0.027 | [10] -0.031 | [11] 0.149 | [12] -0.031 | [13] -0.011 | [14] 0.014 | [15] -0.043 | [16] 0.009 | [17] 0.109 | [18] -0.037 | [19] -0.037 | [20] -0.183

PAK1 isoform 2 (UniProt Q13153)
UniProt Q13153, sequence (Q13153 whole entry, looked up): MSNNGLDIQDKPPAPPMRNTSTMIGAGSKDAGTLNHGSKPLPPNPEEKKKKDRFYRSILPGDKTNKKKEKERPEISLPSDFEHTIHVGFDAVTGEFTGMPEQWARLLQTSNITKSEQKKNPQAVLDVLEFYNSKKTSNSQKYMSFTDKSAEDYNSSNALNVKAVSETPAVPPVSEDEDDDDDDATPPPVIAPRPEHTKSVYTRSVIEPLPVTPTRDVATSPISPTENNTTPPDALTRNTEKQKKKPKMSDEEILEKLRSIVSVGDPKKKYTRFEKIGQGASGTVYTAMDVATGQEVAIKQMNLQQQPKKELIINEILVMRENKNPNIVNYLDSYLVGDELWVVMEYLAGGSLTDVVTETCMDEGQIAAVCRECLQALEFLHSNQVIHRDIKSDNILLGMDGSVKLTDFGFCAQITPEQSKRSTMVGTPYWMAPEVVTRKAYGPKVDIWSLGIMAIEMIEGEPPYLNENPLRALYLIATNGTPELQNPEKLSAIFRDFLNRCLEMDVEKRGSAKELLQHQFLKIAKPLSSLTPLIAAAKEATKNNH
inactive: [1] -0.017 | [2] 0.04 | [3] 0.03 | [4] 0.036 | [5] -0.025 | [6] -0.027 | [7] 0.041 | [8] 0.035 | [9] -0.004 | [10] 0.015 | [11] -0.067 | [12] 0.051 | [13] 0.012 | [14] -0.083 | [15] 0.021 | [16] 0.096 | [17] -0.033 | [18] 0.043 | [19] -0.068 | [20] -0.032

OTUD6B (UniProt Q8N6M0)
inactive: [1] -0.014 | [2] 0.105 | [3] -0.114 | [4] -0.067 | [5] -0.142 | [6] -0.031 | [7] 0.044 | [8] 0.067 | [9] -0.039 | [10] -0.02 | [11] -0.122 | [12] -0.121 | [13] -0.167 | [14] -0.064 | [15] 0.022 | [16] 0.215 | [17] -0.013 | [18] 0.059 | [19] -0.065 | [20] -0.053

NCAPD2 (UniProt Q15021)
inactive: [1] 0.03 | [2] 0.045 | [3] -0.078 | [4] -0.071 | [5] -0.159 | [6] 0.08 | [7] -0.035 | [8] 0.018 | [9] -0.148 | [10] 0.033 | [11] -0.109 | [12] -0.075 | [13] -0.149 | [14] -0.045 | [15] 0.084 | [16] 0.058 | [17] 0.078 | [18] 0.135 | [19] 0.014 | [20] -0.002

NCL (UniProt P19338)
UniProt P19338, sequence (P19338 whole entry, looked up): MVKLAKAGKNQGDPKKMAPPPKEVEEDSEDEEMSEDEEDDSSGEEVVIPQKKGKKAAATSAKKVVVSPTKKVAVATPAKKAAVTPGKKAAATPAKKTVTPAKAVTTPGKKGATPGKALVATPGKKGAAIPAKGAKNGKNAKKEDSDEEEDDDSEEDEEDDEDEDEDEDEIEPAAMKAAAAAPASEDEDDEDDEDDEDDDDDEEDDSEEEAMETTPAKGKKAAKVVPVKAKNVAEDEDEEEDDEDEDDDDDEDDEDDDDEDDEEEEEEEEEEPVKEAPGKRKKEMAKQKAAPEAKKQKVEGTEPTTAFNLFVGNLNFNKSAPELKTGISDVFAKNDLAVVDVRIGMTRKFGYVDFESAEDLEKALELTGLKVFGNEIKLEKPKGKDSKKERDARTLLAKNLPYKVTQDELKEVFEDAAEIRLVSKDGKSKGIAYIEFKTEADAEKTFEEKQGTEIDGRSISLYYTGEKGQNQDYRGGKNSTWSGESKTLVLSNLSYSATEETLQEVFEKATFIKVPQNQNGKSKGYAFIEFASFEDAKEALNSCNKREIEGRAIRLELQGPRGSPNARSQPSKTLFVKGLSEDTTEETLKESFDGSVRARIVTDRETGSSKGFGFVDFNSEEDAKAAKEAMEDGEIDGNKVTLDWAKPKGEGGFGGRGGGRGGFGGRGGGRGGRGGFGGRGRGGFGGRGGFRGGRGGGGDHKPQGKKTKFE
inactive: [1] 0.272 | [2] 0 | [3] -0.033 | [4] 0.026 | [5] 0.209 | [6] 0.051 | [7] -0.445 | [8] -0.237 | [9] 0.225 | [10] -0.325 | [11] 0.015 | [12] 0.024 | [13] 0.331 | [14] 0.156 | [15] -0.093 | [16] -0.018 | [17] -0.105 | [18] 0.2 | [19] 0.147 | [20] -0.171

MRPS9 (UniProt P82933)
inactive: [1] 0.106 | [2] 0.067 | [3] -0.094 | [4] 0.008 | [5] -0.023 | [6] -0.024 | [7] -0.073 | [8] 0.057 | [9] -0.025 | [10] 0.085 | [11] -0.03 | [12] -0.011 | [13] -0.117 | [14] 0.018 | [15] 0.008 | [16] 0.167 | [17] 0.035 | [18] -0.083 | [19] -0.019 | [20] -0.081

NR2C2AP isoform 2 (UniProt Q86WQ0)
UniProt Q86WQ0, sequence (Q86WQ0 whole entry, looked up): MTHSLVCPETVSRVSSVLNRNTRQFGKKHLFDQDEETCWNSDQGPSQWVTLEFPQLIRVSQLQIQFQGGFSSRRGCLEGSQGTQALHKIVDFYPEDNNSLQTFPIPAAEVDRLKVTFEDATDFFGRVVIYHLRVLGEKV
inactive: [1] 0.037 | [2] 0.03 | [3] -0.072 | [4] 0.003 | [5] -0.095 | [6] -0.008 | [7] 0.028 | [8] -0.016 | [9] 0.007 | [10] 0.072 | [11] -0.082 | [12] -0.131 | [13] -0.05 | [14] -0.094 | [15] -0.02 | [16] -0.027 | [17] 0.079 | [18] 0.062 | [19] -0.092 | [20] -0.035

ORC3 isoform 2 (UniProt Q9UBD5)
UniProt Q9UBD5, sequence (Q9UBD5 whole entry, looked up): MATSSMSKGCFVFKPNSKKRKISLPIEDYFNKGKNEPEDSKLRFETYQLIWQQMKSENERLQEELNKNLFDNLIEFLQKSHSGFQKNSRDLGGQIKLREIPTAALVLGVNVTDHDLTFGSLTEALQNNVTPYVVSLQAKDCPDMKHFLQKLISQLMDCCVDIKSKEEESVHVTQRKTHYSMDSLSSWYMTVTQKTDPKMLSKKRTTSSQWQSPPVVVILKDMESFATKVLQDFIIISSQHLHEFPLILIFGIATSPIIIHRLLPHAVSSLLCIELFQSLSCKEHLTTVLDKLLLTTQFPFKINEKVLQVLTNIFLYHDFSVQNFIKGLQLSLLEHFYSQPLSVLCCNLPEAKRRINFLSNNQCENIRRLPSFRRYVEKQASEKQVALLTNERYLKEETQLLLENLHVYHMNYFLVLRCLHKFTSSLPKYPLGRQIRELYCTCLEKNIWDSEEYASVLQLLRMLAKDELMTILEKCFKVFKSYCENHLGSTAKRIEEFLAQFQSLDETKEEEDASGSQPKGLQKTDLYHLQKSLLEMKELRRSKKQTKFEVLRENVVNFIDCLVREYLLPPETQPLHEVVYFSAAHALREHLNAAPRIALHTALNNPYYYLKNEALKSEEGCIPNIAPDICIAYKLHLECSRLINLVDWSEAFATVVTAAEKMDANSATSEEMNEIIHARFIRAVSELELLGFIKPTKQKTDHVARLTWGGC
inactive: [1] -0.032 | [2] 0.099 | [3] -0.262 | [4] -0.254 | [5] -0.298 | [6] -0.118 | [7] 0.067 | [8] 0.109 | [9] 0.086 | [10] 0.029 | [11] 0.018 | [12] -0.09 | [13] -0.093 | [14] -0.142 | [15] -0.004 | [16] 0.236 | [17] 0.023 | [18] 0.058 | [19] 0.008 | [20] -0.188

MINK1 (UniProt Q8N4C8)
UniProt Q8N4C8, sequence (Q8N4C8 whole entry, looked up): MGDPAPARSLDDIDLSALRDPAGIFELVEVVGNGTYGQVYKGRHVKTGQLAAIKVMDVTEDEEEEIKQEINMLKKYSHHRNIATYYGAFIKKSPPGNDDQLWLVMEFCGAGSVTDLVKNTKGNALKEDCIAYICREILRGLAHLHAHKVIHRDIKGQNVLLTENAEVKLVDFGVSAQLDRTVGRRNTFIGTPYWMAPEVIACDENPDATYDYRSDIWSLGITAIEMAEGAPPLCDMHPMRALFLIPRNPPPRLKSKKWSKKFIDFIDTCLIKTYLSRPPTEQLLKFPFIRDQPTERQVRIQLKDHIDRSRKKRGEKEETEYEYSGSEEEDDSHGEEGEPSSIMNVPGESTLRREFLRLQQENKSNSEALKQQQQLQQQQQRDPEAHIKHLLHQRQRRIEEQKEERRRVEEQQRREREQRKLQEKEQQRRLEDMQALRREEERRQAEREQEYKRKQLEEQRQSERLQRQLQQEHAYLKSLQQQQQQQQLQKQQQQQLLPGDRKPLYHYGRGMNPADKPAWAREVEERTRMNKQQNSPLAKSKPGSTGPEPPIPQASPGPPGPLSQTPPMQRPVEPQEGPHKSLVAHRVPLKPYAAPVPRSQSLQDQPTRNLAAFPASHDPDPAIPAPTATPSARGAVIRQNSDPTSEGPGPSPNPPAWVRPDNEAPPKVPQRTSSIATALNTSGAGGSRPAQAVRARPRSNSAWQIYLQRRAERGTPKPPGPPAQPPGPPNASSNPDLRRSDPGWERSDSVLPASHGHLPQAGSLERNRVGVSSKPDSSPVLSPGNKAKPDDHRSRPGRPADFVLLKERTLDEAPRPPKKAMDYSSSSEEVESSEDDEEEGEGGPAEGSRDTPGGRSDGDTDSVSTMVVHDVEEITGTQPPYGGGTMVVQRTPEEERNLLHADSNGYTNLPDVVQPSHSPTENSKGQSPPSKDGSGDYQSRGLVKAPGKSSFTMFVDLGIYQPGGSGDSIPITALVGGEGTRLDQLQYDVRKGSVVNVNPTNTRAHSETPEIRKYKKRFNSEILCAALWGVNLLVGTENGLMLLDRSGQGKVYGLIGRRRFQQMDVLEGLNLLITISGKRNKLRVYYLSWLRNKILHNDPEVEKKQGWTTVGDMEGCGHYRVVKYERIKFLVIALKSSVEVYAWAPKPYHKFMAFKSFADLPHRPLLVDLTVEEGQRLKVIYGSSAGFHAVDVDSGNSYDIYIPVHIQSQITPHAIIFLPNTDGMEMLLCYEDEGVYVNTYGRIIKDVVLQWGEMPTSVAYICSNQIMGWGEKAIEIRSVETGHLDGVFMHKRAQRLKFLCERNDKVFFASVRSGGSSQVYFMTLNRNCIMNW
inactive: [1] -0.031 | [2] -0.04 | [3] -0.025 | [4] -0.062 | [6] -0.09 | [7] 0.02 | [8] -0.042 | [9] 0.018 | [10] 0.014 | [11] 0.006 | [12] -0.032 | [13] -0.097 | [14] 0.005 | [15] 0.045 | [16] 0.057 | [17] 0.077 | [18] -0.041 | [19] 0.015 | [20] -0.119
active: [5] -0.222
